# For some assays here: Potency and affinity values are given separately. The source made the active and inactive calls.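 The calls were made as follows, unless noted: active = primary screen hit whose fluorescence ratio, in both repeats, exceeds the weak agonist control mean by 3 SD; inactive = the rest.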
# Columns and labels:
# [1] = test system: TRPC4 beta (transient receptor potential cation channel C4), mouse; assay: activators of mouse TRPC4 channel, confirmation, cell-based, Fluo4 calcium, HEK293 TRPC4beta/mu-opioid, duplicates, 10 µM (AID 2426;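 active = fluorescence ratio normalized to control raised more than 50% in primary screen plus both repeat runs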); settings: Fluo4 calcium fluorescence, at 10 µM; active compounds read high
# [2] = test system: transient receptor potential cation channel C4 beta (TRPC4), mouse; assay: activators of mouse TRPC4 channel, confirmation, cell-based, second round, Fluo4, HEK293 TRPC4beta/mu-opioid, 1 µM (AID 2461;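 active = primary screen active and over 50% activation in each of two duplicate runs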); settings: Fluo4 calcium fluorescence, at 1 µM; active compounds read high
# [3] = test system: TRPC4 (transient receptor potential cation channel C4 beta), mouse; assay: positive allosteric modulators of mouse TRPC4, confirmation, cell-based, second round, Fluo-4, HEK293 TRPC4beta/mu-opioid, 1 µM (AID 2554); settings: DAMGO EC20, Fluo-4 calcium flux, at 1 µM; active compounds read high
# [4] = test system: TRPC4 beta (transient receptor potential cation channel C4), mouse; assay: positive allosteric modulators of mouse TRPC4, confirmation, cell-based, Fluo-4, HEK293 TRPC4beta/mu-opioid (AID 2555;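 active = primary screen hit whose calcium fluorescence ratio, in both repeats, exceeds the weak agonist control mean by 3 SD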); settings: DAMGO EC20, Fluo-4 calcium flux, at 10 µM; active compounds read high
# [5] = biological target: Short transient receptor potential channel 4 (Mus musculus) (UniProt Q9QUQ5); assay: inhibitors of mouse TRPC4 channel, confirmation, cell-based, Fluo4, HEK293 TRPC4beta/mu-opioid (AID 2636;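 active = calcium signal cut by more than 3 SD below the full-agonist control yet still positive, in both repeats and the earlier primary screen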); settings: DAMGO, Fluo4 calcium flux, at 10 µM; active compounds read high
# [6] = biological target: Short transient receptor potential channel 4 (Mus musculus) (UniProt Q9QUQ5); assay: inhibitors of mouse TRPC4 channel, confirmation, cell-based, second round, Fluo4, HEK293 TRPC4beta/mu-opioid, 1 µM (AID 2637;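 active = calcium signal ratio cut to more than 3 SD under the fully stimulated control mean yet still positive, in both repeats and the primary screen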;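 as to inhibition: percent of integrated ratio relative to wells lacking test compound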); settings: Fluo4 calcium flux, DAMGO, at 1 µM; active compounds read high
# [7] = biological target: Short transient receptor potential channel 4 (Mus musculus) (UniProt Q9QUQ5); assay: mouse TRPC4 channel activators, dose response, cell-based, HEK293 TRPC4/mu-opioid, Fluo-4 calcium (AID 434937;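 active = primary screen activator hit with a dose response curve and TRPC4 channel activation at any tested dose; inactive = no activation, no dose response, or not a primary hit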)
# [8] = biological target: Short transient receptor potential channel 4 (Mus musculus) (UniProt Q9QUQ5); assay: TRPC4 positive allosteric modulators, dose response, cell-based, HEK293 TRPC4/mu-opioid, Fluo-4 calcium, EC20 DAMGO (AID 434941;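 active = earlier screen potentiator hit that boosts the TRPC4 ion channel at some dose, with a dose response; inactive = no potentiation, no dose response, or not a prior hit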;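 also: calcium entry triggered by an EC20 dose of DAMGO at the co-expressed mu-opioid receptor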)
# [9] = biological target: Short transient receptor potential channel 6 (Mus musculus) (UniProt Q61143); assay: inhibition of mouse TRPC6 channel, confirmation, selectivity assay for TRPC4 inhibitor project, cell-based, HEK293, membrane potential dye, duplicate (AID 434948;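 active = active in primary screen and both duplicates, each dropping signal beyond three positive-control SD with fluorescence still positive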); settings: HEK293 TRPC6, membrane potential dye fluorescence, at 10 µM, stimulated with maximal-effect acetylcholine; active compounds read high
# [10] = biological target: Short transient receptor potential channel 6 (Mus musculus) (UniProt Q61143); assay: activation of mouse TRPC6 channel, confirmation, selectivity assay for TRPC4 activator project, cell-based, HEK293, membrane potential dye, duplicate (AID 434950;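 active = membrane potential signal rise above negative control mean plus 3 SD in both duplicates, also active in the earlier TRPC4 screen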); settings: HEK293 TRPC6, membrane potential fluorescence, at 10 µM; active compounds read high
# [11] = biological target: Short transient receptor potential channel 6 (Mus musculus) (UniProt Q61143); assay: TRPC6 potentiation by TRPC4 potentiator hits, confirmation, selectivity assay for TRPC4 potentiator project, HEK293 cells, membrane potential dye, duplicate (AID 434952;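 active = compound raising the membrane signal above positive-control mean plus 3 SD in both repeats, and a primary screen hit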); settings: HEK293 TRPC6, membrane potential dye fluorescence, at 10 µM, maximal acetylcholine added after compound; active compounds read high
# [12] = biological target: Short transient receptor potential channel 4 (Mus musculus) (UniProt Q9QUQ5); assay: calcium flux activators in TRPC4/5HT1a cells, counter-screen for TRPC4 activator project, cell-based, second counter screen, HEK293 TRPC4/5HT1a, Fluo-4 (AID 434977;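 active = calcium signal rise above buffer-control mean plus 5 SD in both duplicates, and also a hit in the primary screen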); settings: Fluo-4 calcium flux, at 10 µM; active compounds read high
# [13] = calcium flux inhibitors in TRPC4/5HT1a cells, confirmation, counter-screen for TRPC4 inhibitor project, cell-based, second counter screen, HEK293 TRPC4/5HT1a, Fluo-4 (AID 434978;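 active = primary screen active whose calcium signal fell more than 3 SD beyond the full-serotonin control mean in both duplicate plates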;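 as to outcome: serotonin given first at submaximal then at maximal dose after compound preincubation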); settings: Fluo-4 calcium flux, at 10 µM, serotonin added to trigger calcium flux; active compounds read high
# [14] = test system: TRPC4 (mouse), co-expressed with 5HT1a in HEK293; assay: calcium flux potentiators in TRPC4/5HT1a cells, confirmation, counter-screen for TRPC4 potentiator project, cell-based, second counter screen, HEK293 TRPC4/5HT1a, Fluo-4 (AID 434979;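 active = signal rise over 3 SD above mean of control wells given weak agonist, in both repeats and first screen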); settings: Fluo-4 calcium flux, at 10 µM, serotonin added at its EC20 dose; active compounds read high
# [15] = calcium flux activation in mu-opioid HEK293 cells, confirmation, counter-screen for TRPC4 activator project, cell-based, HEK293 mu-opioid receptor line (AID 449723;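 active = hit in primary screen, with calcium signal over 5 SD above buffer well mean in both duplicates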;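 also: counter screen cells carry the mu-opioid receptor alone and lack TRPC4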); settings: Fluo-4 calcium fluorescence, at 10 µM; active compounds read high
# [16] = calcium flux enhancement in mu-opioid HEK293 cells, confirmation, counter-screen for TRPC4 allosteric potentiator project, cell-based, HEK293 mu-opioid receptor line (AID 449724;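 active = calcium signal rise more than 3 SD above the low-dose agonist control mean, in both duplicate plates and the primary screen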); settings: Fluo-4 calcium flux, at 10 µM, compound added before EC20 DAMGO stimulus; active compounds read high
# Short transient receptor potential channel 4 (Mus musculus), sequence (Q9QUQ5 whole entry, looked up): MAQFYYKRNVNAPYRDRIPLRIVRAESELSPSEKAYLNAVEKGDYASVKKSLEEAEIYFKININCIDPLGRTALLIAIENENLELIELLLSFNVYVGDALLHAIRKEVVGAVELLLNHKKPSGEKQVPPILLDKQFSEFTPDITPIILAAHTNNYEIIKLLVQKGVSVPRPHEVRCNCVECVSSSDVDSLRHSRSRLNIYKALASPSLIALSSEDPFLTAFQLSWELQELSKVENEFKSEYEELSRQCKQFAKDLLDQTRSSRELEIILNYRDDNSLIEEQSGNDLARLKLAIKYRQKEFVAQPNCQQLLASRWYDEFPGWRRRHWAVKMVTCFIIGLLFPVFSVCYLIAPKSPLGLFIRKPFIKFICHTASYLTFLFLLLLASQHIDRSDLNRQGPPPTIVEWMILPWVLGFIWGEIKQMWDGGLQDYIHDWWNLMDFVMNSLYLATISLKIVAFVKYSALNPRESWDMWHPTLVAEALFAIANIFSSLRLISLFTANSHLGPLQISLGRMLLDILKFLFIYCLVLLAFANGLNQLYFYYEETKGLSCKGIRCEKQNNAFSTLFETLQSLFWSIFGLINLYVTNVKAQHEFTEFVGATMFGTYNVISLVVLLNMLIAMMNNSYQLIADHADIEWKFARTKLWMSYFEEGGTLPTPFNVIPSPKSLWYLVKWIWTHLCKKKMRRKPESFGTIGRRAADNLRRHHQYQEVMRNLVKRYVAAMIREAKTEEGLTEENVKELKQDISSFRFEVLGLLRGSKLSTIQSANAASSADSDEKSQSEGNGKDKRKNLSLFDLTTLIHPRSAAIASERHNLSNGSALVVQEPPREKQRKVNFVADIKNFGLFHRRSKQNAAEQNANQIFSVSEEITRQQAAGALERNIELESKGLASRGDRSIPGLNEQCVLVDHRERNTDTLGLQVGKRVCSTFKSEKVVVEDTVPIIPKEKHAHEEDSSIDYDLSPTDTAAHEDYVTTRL
# Short transient receptor potential channel 6 (Mus musculus), sequence (Q61143 whole entry, looked up): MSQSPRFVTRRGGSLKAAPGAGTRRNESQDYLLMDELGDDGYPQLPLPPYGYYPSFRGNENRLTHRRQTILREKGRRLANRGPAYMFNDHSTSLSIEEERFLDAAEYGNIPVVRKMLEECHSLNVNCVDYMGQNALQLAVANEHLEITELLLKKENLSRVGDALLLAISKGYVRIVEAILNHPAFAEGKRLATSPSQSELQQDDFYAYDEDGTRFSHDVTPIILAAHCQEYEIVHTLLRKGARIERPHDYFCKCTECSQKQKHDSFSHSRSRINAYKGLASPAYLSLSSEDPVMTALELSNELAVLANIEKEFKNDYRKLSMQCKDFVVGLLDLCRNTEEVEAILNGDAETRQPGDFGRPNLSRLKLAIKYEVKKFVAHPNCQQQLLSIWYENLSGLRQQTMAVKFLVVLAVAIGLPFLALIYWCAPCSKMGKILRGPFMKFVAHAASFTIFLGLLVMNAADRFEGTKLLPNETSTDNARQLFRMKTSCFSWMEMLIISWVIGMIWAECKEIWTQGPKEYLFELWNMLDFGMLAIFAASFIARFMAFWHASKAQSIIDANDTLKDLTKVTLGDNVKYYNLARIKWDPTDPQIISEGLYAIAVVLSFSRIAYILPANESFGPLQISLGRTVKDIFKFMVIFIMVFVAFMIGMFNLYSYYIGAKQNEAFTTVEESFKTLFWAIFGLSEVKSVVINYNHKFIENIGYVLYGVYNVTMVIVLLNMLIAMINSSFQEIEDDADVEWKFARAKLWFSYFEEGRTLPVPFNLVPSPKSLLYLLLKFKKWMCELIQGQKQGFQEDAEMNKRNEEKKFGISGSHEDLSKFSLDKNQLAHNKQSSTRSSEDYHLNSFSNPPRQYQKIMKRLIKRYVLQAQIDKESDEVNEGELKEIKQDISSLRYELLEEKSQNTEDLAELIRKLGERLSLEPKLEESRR
smiles,measurement,setting,value
Cc1ccc(C(=O)C2=C(O)C(=O)N(Cc3cccnc3)C2c2ccc(Cl)c(Cl)c2)o1 (centres undefined),outcome,[1],inactive
same,outcome,[2],inactive
same,outcome,[3],inactive
same,outcome,[4],inactive
same,inhibition,[5],90% (active)
same,outcome,[6],inactive
same,outcome,[7],inactive
same,outcome,[8],inactive
same,outcome,[9],inactive
same,outcome,[10],inactive
same,outcome,[11],inactive
same,outcome,[12],inactive
same,inhibition,[13],32.8% (active)
same,outcome,[14],inactive
same,outcome,[15],inactive
same,outcome,[16],inactive
CCOc1cc(CNCCCN2CCOCC2)cc(Br)c1OCc1ccccc1Cl,outcome,[1],inactive
same,outcome,[2],inactive
same,outcome,[3],inactive
same,outcome,[4],inactive
same,inhibition,[5],77% (active)
same,outcome,[6],inactive
same,outcome,[7],inactive
same,outcome,[8],inactive
same,outcome,[9],inactive
same,outcome,[10],inactive
same,outcome,[11],inactive
same,outcome,[12],inactive
same,outcome,[13],inactive
same,outcome,[14],inactive
same,outcome,[15],inactive
same,outcome,[16],inactive
CC(C)NCC(O)COCCOc1ccc(C(C)(C)C)cc1 (centres undefined),outcome,[1],inactive
same,outcome,[2],inactive
same,outcome,[3],inactive
same,outcome,[4],inactive
same,inhibition,[5],97% (active)
same,inhibition,[6],59% (active)
same,outcome,[7],inactive
same,outcome,[8],inactive
same,outcome,[9],inactive
same,outcome,[10],inactive
same,outcome,[11],inactive
same,outcome,[12],inactive
same,inhibition,[13],28.6% (active)
same,outcome,[14],inactive
same,outcome,[15],inactive
same,outcome,[16],inactive
Cc1[nH]nc(-c2ccc(O)cc2O)c1-c1ccc(Cl)cc1,outcome,[1],inactive
same,outcome,[2],inactive
same,outcome,[3],inactive
same,outcome,[4],inactive
same,inhibition,[5],86% (active)
same,outcome,[6],inactive
same,outcome,[7],inactive
same,outcome,[8],inactive
same,outcome,[9],inactive
same,outcome,[10],inactive
same,outcome,[11],inactive
same,outcome,[12],inactive
same,inhibition,[13],23.5% (active)
same,outcome,[14],inactive
same,outcome,[15],inactive
same,outcome,[16],inactive
O=C(O)c1ccc(NC(=S)NC(=O)c2ccc(-c3ccccc3)cc2)cc1,outcome,[1],inactive
same,outcome,[2],inactive
same,outcome,[3],inactive
same,outcome,[4],inactive
same,inhibition,[5],64% (active)
same,outcome,[6],inactive
same,outcome,[7],inactive
same,outcome,[8],inactive
same,outcome,[9],inactive
same,outcome,[10],inactive
same,outcome,[11],inactive
same,outcome,[12],inactive
same,inhibition,[13],43.1% (active)
same,outcome,[14],inactive
same,outcome,[15],inactive
same,outcome,[16],inactive
COC(=O)c1c(NC(=O)CSc2ncn[nH]2)sc(C)c1C,outcome,[1],inactive
same,outcome,[2],inactive
same,outcome,[3],inactive
same,outcome,[4],inactive
same,inhibition,[5],67% (active)
same,outcome,[6],inactive
same,outcome,[7],inactive
same,outcome,[8],inactive
same,outcome,[9],inactive
same,outcome,[10],inactive
same,outcome,[11],inactive
same,outcome,[12],inactive
same,outcome,[13],inactive
same,outcome,[14],inactive
same,outcome,[15],inactive
same,outcome,[16],inactive
CCOC(=O)C(C)Sc1nc2c(c(=O)[nH]c(=O)n2C)n1Cc1ccc(Cl)cc1 (centres undefined),outcome,[1],inactive
same,outcome,[2],inactive
same,outcome,[3],inactive
same,outcome,[4],inactive
same,inhibition,[5],93% (active)
same,inhibition,[6],68% (active)
same,outcome,[7],inactive
same,outcome,[8],inactive
same,outcome,[9],inactive
same,outcome,[10],inactive
same,outcome,[11],inactive
same,outcome,[12],inactive
same,inhibition,[13],19.9% (active)
same,outcome,[14],inactive
same,outcome,[15],inactive
same,outcome,[16],inactive
Cc1cccc2cc(CN(Cc3nnnn3Cc3ccccc3)C3CCCC3)c(=O)[nH]c12,outcome,[1],inactive
same,outcome,[2],inactive
same,outcome,[3],inactive
same,outcome,[4],inactive
same,inhibition,[5],91% (active)
same,inhibition,[6],63% (active)
same,outcome,[7],inactive
same,outcome,[8],inactive
same,outcome,[9],inactive
same,outcome,[10],inactive
same,outcome,[11],inactive
same,outcome,[12],inactive
same,outcome,[13],inactive
same,outcome,[14],inactive
same,outcome,[15],inactive
same,outcome,[16],inactive
CCCn1c(NC(=O)c2ccc(Cl)c(S(=O)(=O)N3CCCC3)c2)nc2ccccc21,outcome,[1],inactive
same,outcome,[2],inactive
same,potentiation,[3],10% (active)
same,potentiation,[4],24% (active)
same,inhibition,[5],69% (active)
same,outcome,[6],inactive
same,outcome,[7],inactive
same,outcome,[8],inactive
same,outcome,[9],inactive
same,outcome,[10],inactive
same,outcome,[11],inactive
same,outcome,[12],inactive
same,outcome,[13],inactive
same,potentiation,[14],6.75% (active)
same,outcome,[15],inactive
same,outcome,[16],inactive
COc1ccc(C2NC(C(=O)O)Cc3c2[nH]c2ccccc32)cc1CN1CCN(c2ccc(F)cc2)CC1 (centres undefined),outcome,[1],inactive
same,outcome,[2],inactive
same,outcome,[3],inactive
same,outcome,[4],inactive
same,inhibition,[5],58% (active)
same,outcome,[6],inactive
same,outcome,[7],inactive
same,outcome,[8],inactive
same,outcome,[9],inactive
same,outcome,[10],inactive
same,outcome,[11],inactive
same,outcome,[12],inactive
same,inhibition,[13],41.6% (active)
same,outcome,[14],inactive
same,outcome,[15],inactive
same,outcome,[16],inactive
Clc1ccc(C[n+]2cc(-c3ccccc3)n3c2CCC3)cc1Cl,outcome,[1],inactive
same,outcome,[2],inactive
same,outcome,[3],inactive
same,outcome,[4],inactive
same,inhibition,[5],93% (active)
same,inhibition,[6],60% (active)
same,outcome,[7],inactive
same,outcome,[8],inactive
same,outcome,[9],inactive
same,outcome,[10],inactive
same,outcome,[11],inactive
same,outcome,[12],inactive
same,inhibition,[13],25.4% (active)
same,outcome,[14],inactive
same,outcome,[15],inactive
same,outcome,[16],inactive
CCOC(=O)CSc1nc2ccccc2c(=O)n1CC1CCCC1,outcome,[1],inactive
same,outcome,[2],inactive
same,outcome,[3],inactive
same,outcome,[4],inactive
same,inhibition,[5],84% (active)
same,outcome,[6],inactive
same,outcome,[7],inactive
same,outcome,[8],inactive
same,outcome,[9],inactive
same,outcome,[10],inactive
same,outcome,[11],inactive
same,outcome,[12],inactive
same,inhibition,[13],18.3% (active)
same,outcome,[14],inactive
same,outcome,[15],inactive
same,outcome,[16],inactive
OCC1(CCc2ccccc2)CCN(Cc2cc(Cl)ccc2O)CC1,outcome,[1],inactive
same,outcome,[2],inactive
same,outcome,[3],inactive
same,outcome,[4],inactive
same,inhibition,[5],79% (active)
same,outcome,[6],inactive
same,outcome,[7],inactive
same,outcome,[8],inactive
same,outcome,[9],inactive
same,outcome,[10],inactive
same,outcome,[11],inactive
same,outcome,[12],inactive
same,outcome,[13],inactive
same,outcome,[14],inactive
same,outcome,[15],inactive
same,outcome,[16],inactive
O=C(COc1ccc(F)cc1)c1c(O)cc(O)cc1O,outcome,[1],inactive
same,outcome,[2],inactive
same,outcome,[3],inactive
same,outcome,[4],inactive
same,inhibition,[5],84% (active)
same,outcome,[6],inactive
same,outcome,[7],inactive
same,outcome,[8],inactive
same,outcome,[9],inactive
same,outcome,[10],inactive
same,outcome,[11],inactive
same,outcome,[12],inactive
same,inhibition,[13],36.3% (active)
same,outcome,[14],inactive
same,outcome,[15],inactive
same,outcome,[16],inactive

# Source: PubChem BioAssay
